Source: PubChem
An excerpt weighted towards active compounds, which were near 2.8% of everything screened.
IDE cell inh: inhibitors of human insulin-degrading enzyme in cells | HEK cells, FAbetaB cleavage, fluorescence polarization | inhibition, % at 5.59 µM | actives 0.41% (n = 320,000) | AID 434962;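 active means percent inhibition above the average of all tested compounds plus 3 SD, set per screening campaign, cut at about 16% in these data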;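 further: IDE supplied by intact live HEK cells; FP after avidin binding of uncleaved biotin substrate so inhibition keeps polarization high; 0% = DMSO wells and 100% = 60 µM reference IDE inhibitor Ii1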
IDE act: boosts human insulin-degrading enzyme activity in HEK cells | FAbeta-B cleavage, fluorescence polarization; 0% vehicle, 100% cell-free pure enzyme wells | activation, % at 5.96 µM | actives 0.073% (n = 340,000) | AID 493087;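 active means activation above the mean of all tested compounds plus 3 SD, set per screening campaign, cut at about 17% in these data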
Exocytosis inh: blocks lytic granule exocytosis; inhibition, % at 10 µM; TALL-104 LAMP-1 surface exposure, flow cytometry; cells stimulated with thapsigargin and PMA; AID 651702; actives 0.66% (n = 360,000);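 active means inhibition above about 55%, limit read from the data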
PP5 primary: inhibitors of human protein phosphatase 5 (PP5). inhibition, % at 6.7 µM. actives 0.18% (n = 320,000). AID 1987. purified PP5c, OMFP substrate fluorescence. P53041;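 active means inhibition above the campaign's mean inhibition across all tested compounds plus 3 SD, cut at about 9.5% in these data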;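 further: 0% = DMSO only and 100% = 100 µM cantharidin control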
Target sequence (P53041 whole entry, looked up): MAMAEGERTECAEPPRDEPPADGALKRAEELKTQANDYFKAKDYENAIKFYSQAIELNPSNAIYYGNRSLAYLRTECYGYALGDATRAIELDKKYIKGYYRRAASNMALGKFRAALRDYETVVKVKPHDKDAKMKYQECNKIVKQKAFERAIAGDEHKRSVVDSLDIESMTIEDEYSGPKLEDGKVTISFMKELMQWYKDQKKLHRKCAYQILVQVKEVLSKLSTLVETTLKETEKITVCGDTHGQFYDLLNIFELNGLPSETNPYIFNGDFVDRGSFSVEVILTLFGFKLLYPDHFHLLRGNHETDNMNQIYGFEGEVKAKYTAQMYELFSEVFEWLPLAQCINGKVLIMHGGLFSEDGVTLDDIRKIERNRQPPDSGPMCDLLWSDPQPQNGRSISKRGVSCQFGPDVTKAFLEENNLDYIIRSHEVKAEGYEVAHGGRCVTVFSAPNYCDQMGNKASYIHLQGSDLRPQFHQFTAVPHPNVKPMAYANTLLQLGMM
PP1 counter: blocks human PP1-alpha phosphatase, a PP5 counter-screen | P62136 | purified PP1alpha, OMFP fluorescence | inhibition, % at 6.7 µM | actives 0.9% (n = 320,000) | AID 2235;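 active means inhibition above the mean inhibition of all tested compounds plus 3 SD, computed separately for each screening campaign, cut at about 15% in these data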
SKKanGAS inh: SKKanGAS growth inhibition. S. pyogenes SKKanGAS, kanamycin growth, BacTiter-Glo, 6 h. inhibition, % at 7.5 µM. actives 1.3% (n = 300,000). AID 1662;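 active means mean replicate score, as percent of positive control median, at least 50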;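 further: strain carries kanamycin resistance gene driven by streptokinase promoter and grows in 40 µg/ml kanamycin; loss of luminescence reflects streptokinase promoter inhibition or plain growth inhibition; 0% = median of DMSO wells and 100% = positive control at its reference dose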
IDE inh confirm: confirmation of human insulin-degrading enzyme inhibitors in cells; shares compounds with IDE cell inh; HEK cells, FAbetaB cleavage, fluorescence polarization; inhibition, % at 5.59 µM; actives 51% (n = 1,200); AID 435028;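 active means mean inhibition across triplicate wells above the cutoff set by the earlier primary insulin-degrading enzyme screen, cut at about 16% in these data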;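 further: 0% = DMSO wells and 100% = 60 µM reference IDE inhibitor Ii1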
HEK cytotox: HEK cell cytotoxicity, counter-screen for IDE inhibitors. shares compounds with IDE cell inh. HEK293 cytotoxicity, ATP luminescence. inhibition, % at 5.59 µM. actives 28% (n = 1,200); in the data active means inhibition above about 22%;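 further: 0% = vehicle wells and 100% = reference cytotoxic drug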
The depositor's hits bear a star.

For N#Cc1ccc(CSc2nnc(-c3cccnc3)n2-c2ccccc2)cc1 the results were IDE cell inh 19*, IDE act -27, Exocytosis inh -3, PP5 primary 3, PP1 counter -2, SKKanGAS inh -2, IDE inh confirm 11 and HEK cytotox 28*.
Screening COc1ccc(-c2[nH]c(-c3ccc(C(=O)O)cc3)nc2-c2ccccc2)cc1 returned IDE cell inh 1, IDE act 3, Exocytosis inh -2, PP5 primary 4, PP1 counter 5 and SKKanGAS inh 10.
For O=C(/C=C/c1ccc(N2CCC(c3ccccc3)=N2)cc1)c1ccccc1 the results were IDE cell inh 112*, PP5 primary -8, PP1 counter -10, SKKanGAS inh -5, IDE inh confirm 63* and HEK cytotox 15.
`O=C(CSc1nnc(NC(=O)C2CC(=O)N(c3ccccc3)C2)s1)NCc1ccco1` (stereo not given) gave IDE cell inh 3, IDE act 5, Exocytosis inh -14, PP5 primary 0, PP1 counter 1 and SKKanGAS inh 1.
COc1ccc(C(=O)N/N=C/c2sc3ccccc3c2O)cc1 was read as IDE cell inh 17*, IDE act -27, Exocytosis inh -4, PP5 primary 2, PP1 counter 12, SKKanGAS inh 33, IDE inh confirm 33* and HEK cytotox 87*.
Screening COc1ccc(OC)c(CCNC(=O)Cn2sc3nc(C)cc(C)c3c2=O)c1 returned IDE cell inh 20*, PP5 primary 0, PP1 counter -1, SKKanGAS inh 10, IDE inh confirm 7 and HEK cytotox 125*.
Screening Cc1cc(C)c2c(=O)n(CC(=O)Nc3cccc(Cl)c3C)sc2n1 returned IDE cell inh 40*, IDE act -62, Exocytosis inh 65*, PP5 primary 0, PP1 counter -2, SKKanGAS inh -2, IDE inh confirm 6 and HEK cytotox 79*.
Screening Clc1cc2cccnc2c2ccccc12 returned IDE cell inh 19*, IDE act -10, Exocytosis inh -1, PP5 primary 2, PP1 counter 1, SKKanGAS inh -2, IDE inh confirm 13 and HEK cytotox 4.
Screening CCc1ccc(N2CC(C(=O)Nc3ccc(S(=O)(=O)NCC4CCCO4)cc3)CC2=O)cc1 (stereo not given) returned IDE cell inh 2, IDE act -3, Exocytosis inh -5, PP5 primary 4, PP1 counter -3 and SKKanGAS inh 7.
`CS(=O)(=O)c1[nH]nc(-c2cccc(Cl)c2)c1C#N` gave IDE cell inh 6, Exocytosis inh 1, PP5 primary -2, PP1 counter -1 and SKKanGAS inh 2.
Screening CCN(CC)c1ccc(C(=O)N/N=C(\C)c2ccc(O)cc2)cc1 returned IDE cell inh -4, IDE act 0, Exocytosis inh -4, PP5 primary -2, PP1 counter -2 and SKKanGAS inh -10.
`CC(C)Cn1c(N)c(C(=O)NCC2CCCO2)c2nc3ccccc3nc21` (stereo not given) gave IDE cell inh -1, IDE act -1, Exocytosis inh 3, PP5 primary 5, PP1 counter 2 and SKKanGAS inh 5.
`CC(C)CCSc1nc2[nH]ncc2c(=O)[nH]1` gave IDE cell inh -5, IDE act -1, Exocytosis inh 1, PP5 primary 1, PP1 counter -3 and SKKanGAS inh 0.
Screening CC(C)(C)OC(=O)[C@H](CCCCN)NC(=O)c1[nH]cnc1C(=O)N[C@@H](Cc1ccccc1)C(=O)OCc1ccccc1 returned IDE cell inh 0, IDE act 2 and Exocytosis inh 2.
Cn1c(N)c(-c2ccccc2)c2ccc([N+](=O)[O-])cc2c1=O was read as IDE cell inh 25*, IDE act -9, Exocytosis inh 19, PP5 primary 4, PP1 counter 8, SKKanGAS inh 5, IDE inh confirm 25* and HEK cytotox 27*.
For Cc1cccc(N(C(=O)c2snc(C(N)=O)c2N)C(C(=O)NCC2CCCO2)c2ccc3ncccc3c2)c1 (stereo not given) the results were IDE cell inh 5, IDE act -5, Exocytosis inh 26, PP5 primary -1, PP1 counter -3 and SKKanGAS inh 0.
`C=CCN(Cc1ccc(Cl)s1)C(=O)c1cc(S(=O)(=O)N2CCOCC2)ccc1F` gave IDE cell inh 1, IDE act 2, Exocytosis inh 1, PP5 primary 3 and PP1 counter -2.
For CN1CCN(Cc2cn[nH]c2-c2ccc(F)cc2F)[C@@H](c2ccccc2)C1 the results were IDE cell inh -2, IDE act 7, Exocytosis inh 4, PP5 primary 1, PP1 counter 4 and SKKanGAS inh 3.
C/C(Cc1ccccc1)=N\NC(=O)CNC(=O)/C=C\c1ccccc1 was read as IDE cell inh 17*, Exocytosis inh -3, PP5 primary -1, PP1 counter 6, SKKanGAS inh 6, IDE inh confirm 2 and HEK cytotox 12.
O=C(c1ccc(F)cc1Cl)N1CCN(S(=O)(=O)c2cccs2)CC1 was read as IDE cell inh -4, IDE act 8, Exocytosis inh 0, PP5 primary 0, PP1 counter -1 and SKKanGAS inh 36.
Cc1nc2ccc(NC(=O)c3cc(S(=O)(=O)N(C)c4ccccc4)ccc3Cl)cc2s1 was read as IDE cell inh 5, IDE act 1, Exocytosis inh 0, PP5 primary 4, PP1 counter 6 and SKKanGAS inh 10.
Screening O=C(O)C1CC=CCC1C(=O)Nc1ccc2c(c1)CCC2 (stereo not given) returned IDE cell inh -4, IDE act -4, Exocytosis inh 3, PP5 primary 0, PP1 counter 0 and SKKanGAS inh -4.
`COc1ccc(-c2noc(CSc3nnc(-c4ccccc4)n3C)n2)cc1` gave IDE cell inh 17*, IDE act -18, Exocytosis inh 0, PP5 primary 3, PP1 counter -3, SKKanGAS inh -2, IDE inh confirm 9 and HEK cytotox 16.
CC(C)OC(=O)c1cc(NC(=S)Nc2ccc([N+](=O)[O-])cc2)cc(C(=O)OC(C)C)c1 was read as IDE cell inh 2, IDE act 7, Exocytosis inh -4, PP5 primary 2, PP1 counter -1 and SKKanGAS inh 46.
Screening O=c1c2ccccc2sn1-c1ccc(F)cc1 returned IDE cell inh 60*, IDE act -23, Exocytosis inh 8, PP5 primary 4, PP1 counter 2, IDE inh confirm 18* and HEK cytotox 64*.
